In PubChem BioAssay (EPA / NIEHS):
Records with an inconclusive call do not appear. Calls of active or inactive are those of the source. The calls were made as follows, unless noted: active = hit-call score of the fitted dose curve at least 0.9, where 1 is the maximum; inconclusive = response in the unintended direction; inactive = score below 0.9.

What was measured:
[1] = ATG_TAL_CIS: Attagene CIS-FACTORIAL HepG2 Assay for human TAL Basal Promoter (AID 2282966; active = hit-call score of the fitted dose curve at least 0.9, where 1 is the maximum; inactive = score below 0.9;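 also: background control endpoint measuring basal TAL promoter reporter mRNA not a specific factor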); conditions: HepG2 Attagene cis-factorial TAL promoter reporter; actives raise or lower the signal
How it was run: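 Steps: transfect HepG2 with multiple reporter transcription units; dose 24 h; isolate RNA, reverse-transcribe, PCR-amplify, label with 6-FAM, digest with HpaI; resolve by capillary electrophoresis. Bidirectional fitting against DMSO baseline.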

[2] = ATG_TGFb_CIS: Attagene CIS-FACTORIAL HepG2 Assay for human Transforming Growth Factor (TGF) (AID 2282967; active = hit-call score of the fitted dose curve at least 0.9, where 1 is the maximum; inactive = score below 0.9); conditions: HepG2 Attagene CIS TGFb reporter, mRNA transcription; actives raise or lower the signal
How it was run: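 Liver HepG2 line, cis-factorial reporter panel, 24 h dosing. Quantitation: RT-PCR products labeled with 6-FAM, cut with HpaI, resolved by capillary electrophoresis; DMSO-referenced bidirectional analysis.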

[3] = ATG_VDRE_CIS: Attagene CIS-FACTORIAL HepG2 Assay for human Vitamin D Receptor Element (VDRE) (AID 2282968; active = hit-call score of the fitted dose curve at least 0.9, where 1 is the maximum; inactive = score below 0.9); conditions: HepG2 VDRE cis-reporter transcription, actives raise or lower the signal
How it was run: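 Transiently transfected HepG2 cells carrying cis-regulated reporter transcription units were exposed for 24 h. Reporter mRNA was measured by RT-PCR with fluorescent labelling and capillary electrophoresis, and fitted in both directions against DMSO.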

[4] = biological target: X-box-binding protein 1 (Homo sapiens) (UniProt P17861); assay: ATG_Xbp1_CIS: Attagene CIS-FACTORIAL HepG2 Assay for human X-box Binding Protein 1 (XBP1) (AID 2282972; active = hit-call score of the fitted dose curve at least 0.9, where 1 is the maximum; inactive = score below 0.9); conditions: HepG2 XBP1 cis-element reporter, Attagene multiplex; actives raise or lower the signal
How it was run: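 HepG2, transient MRTU transfection (cis-promoter driven), 24 h compound exposure. Total RNA → oligo(dT) RT → PCR → 6-FAM labeling → HpaI cut → CE. Bidirectional fit vs DMSO.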

[5] = ATG_M_19_TRANS: Attagene TRANS-FACTORIAL HepG2 Assay for M19 Transcription Factor (Internal Marker) (AID 2282974); conditions: HepG2 Attagene TRANS-FACTORIAL M19 internal marker reporter
How it was run: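 Measured here: internal-marker reporter transcript from HepG2 cells transfected with MRTUs, harvested at 24 h. cDNA PCR products were 6-FAM labelled by primer extension, cut with HpaI for 2 h at 37 C, and resolved by CE.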

[6] = ATG_GAL4_TRANS: Attagene TRANS-FACTORIAL HepG2 Assay for GAL4 (Internal Marker) (AID 2282976); conditions: HepG2 Attagene TRANS GAL4 internal marker reporter
How it was run: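 Liver HepG2 line bearing multiplexed GAL4-UAS reporter constructs; 24 h chemical treatment. Transcripts were quantified as fluorescent fragments on capillary electrophoresis after RT-PCR and HpaI cut, with activity fitted upward from DMSO.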

[7] = biological target: Estrogen-related receptor gamma (Homo sapiens) (UniProt P62508); assay: ATG_ERRg_TRANS: Attagene TRANS-FACTORIAL HepG2 Assay for human Estrogen-Related Receptor gamma (ERRg) (AID 2282977); conditions: HepG2 Attagene TRANS reporter, ERRg transactivation;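 also: hits increase reporter signal over DMSO so potencies reflect activators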
How it was run: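 HepG2 cells transiently transfected with multiplexed GAL4-UAS reporter units driven by chimeric NR-Gal4 proteins; 24 h exposure. Reporter mRNA quantified by RT-PCR, fluorescent labelling, HpaI digestion and capillary electrophoresis; gain of signal vs DMSO.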

[8] = biological target: Glucocorticoid receptor (Homo sapiens) (UniProt P04150); assay: ATG_GR_TRANS: Attagene TRANS-FACTORIAL HepG2 Assay for human Glucocorticoid Receptor (GR) (AID 2282978); conditions: HepG2 Attagene TRANS GR reporter, mRNA transcription;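 also: activators score as hits since higher reporter transcript over DMSO is fitted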
How it was run: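 Measurement of GAL4-UAS-driven reporter mRNA in human HepG2 liver cells 24 h post-dosing, using RT-PCR with fluorescent labelling and capillary electrophoresis; the transfected constructs report exogenous NR-GAL4 chimera activity, fitted upward against DMSO.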

[9] = biological target: Hepatocyte nuclear factor 4-alpha (Homo sapiens) (UniProt P41235); assay: ATG_HNF4a_TRANS: Attagene TRANS-FACTORIAL HepG2 Assay for human Hepatocyte Nuclear Factor 4 alpha (HNF4a) (AID 2282982); conditions: HepG2 HNF4a transactivation reporter, mRNA readout
How it was run: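 HepG2 cells transiently transfected with HNF4a-Gal4 chimera and GAL4-UAS reporter units, dosed for 24 h. Reporter mRNA measured by RT-PCR, fluorescent primer extension and capillary electrophoresis; gain-of-signal fitted relative to DMSO.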

[10] = ATG_M_06_TRANS: Attagene TRANS-FACTORIAL HepG2 Assay for M06 Transcription Factor (Internal Marker) (AID 2282983); conditions: HepG2 Attagene TRANS M06 internal marker reporter;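 also: reporter transcript level by RT-PCR then capillary electrophoresis fluorescence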
How it was run: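 Internal-marker background readout from a multiplexed TRANS reporter system in HepG2; 24 h dosing; mRNA induction quantified by RT-PCR plus capillary electrophoresis fluorescence; DMSO as negative control and baseline.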

[11] = ATG_M_32_TRANS: Attagene TRANS-FACTORIAL HepG2 Assay for M32 Transcription Factor (Internal Marker) (AID 2282984); conditions: HepG2 Attagene TRANS M32 internal marker reporter;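 also: transcript level of a background control reporter unit measured by RT-PCR and capillary electrophoresis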
How it was run: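 HepG2 cells transiently transfected with GAL4-UAS reporter units, dosed for 24 hours. Reporter mRNA quantified by RT-PCR, 6-FAM labelling, HpaI digestion and capillary electrophoresis; internal-marker signal fitted upward relative to DMSO.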

[12] = biological target: Nuclear receptor subfamily 4 group A member 2 (Homo sapiens) (UniProt P43354); assay: ATG_NURR1_TRANS: Attagene TRANS-FACTORIAL HepG2 Assay for human Nuclear Receptor Related Protein 1 (NURR1) (AID 2282985); conditions: HepG2 Attagene TRANS reporter, mRNA readout
How it was run: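 HepG2 cells transiently transfected with NURR1-Gal4 chimera and GAL4-UAS reporter units; after 24 hr compound exposure, reporter mRNA quantified by RT-PCR and capillary electrophoresis; gain of signal fitted against DMSO.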

[13] = biological target: Transcriptional activator Myb (Homo sapiens) (UniProt P10242); assay: ATG_Myb_CIS: Attagene CIS-FACTORIAL HepG2 Assay for human Myeloblastosis (Myb) Proto-Oncogene Transcription Factor (AID 2282986; active = hit-call score of the fitted dose curve at least 0.9, where 1 is the maximum; inactive = score below 0.9); conditions: HepG2 Attagene CIS-FACTORIAL Myb reporter transcription; actives raise or lower the signal
How it was run: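 Fluorescence signals from capillary electrophoresis of RT-PCR-amplified reporter cDNA give the read-out. Cells: HepG2 transfected with multiple cis-regulated reporter units. Exposure lasts 24 hours; DMSO defines baseline for gain or loss of signal.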

[14] = biological target: Nuclear respiratory factor 1 (Homo sapiens) (UniProt Q16656); assay: ATG_NRF1_CIS: Attagene CIS-FACTORIAL HepG2 Assay for human Nuclear Respiratory Factor 1 (NRF1) Orphan Gene (AID 2282987; active = hit-call score of the fitted dose curve at least 0.9, where 1 is the maximum; inactive = score below 0.9); conditions: HepG2 NRF1 cis-element reporter, Attagene multiplex; actives raise or lower the signal
How it was run: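 Transcriptional reporter readout, one component of a 52-endpoint multiplexed HepG2 panel. Exposure 24 h; mRNA detected via RT-PCR and fluorescent capillary electrophoresis; fitting in both directions against DMSO.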

[15] = biological target: Steroid hormone receptor ERR1 (Homo sapiens) (UniProt P11474); assay: ATG_ERRa_TRANS: Attagene TRANS-FACTORIAL HepG2 Assay for human Estrogen-Related Receptor alpha (ERRa) (AID 2282971); conditions: HepG2 Attagene TRANS reporter, ERRa transactivation
How it was run: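 Signal gain relative to DMSO for an ERRa-Gal4 chimeric receptor, read as reporter mRNA by RT-PCR/capillary electrophoresis. Human HepG2 liver cells, transient multiplex reporter transfection, 24 h chemical exposure.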

[16] = biological target: Oxysterols receptor LXR-alpha (Homo sapiens) (UniProt Q13133); assay: ATG_LXRa_TRANS: Attagene TRANS-FACTORIAL HepG2 Assay for human Liver X Receptor alpha (LXRa) (AID 2282980); conditions: HepG2 Attagene TRANS reporter, LXRa transactivation
How it was run: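 In this multiplexed TRANS system, compounds act on HepG2 cells carrying GAL4-UAS reporter units and a receptor-GAL4 fusion for 24 h. Induced reporter RNA is amplified, fluorescently labelled and sized by capillary electrophoresis, with DMSO as baseline.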

[17] = biological target: Oxysterols receptor LXR-beta (Homo sapiens) (UniProt P55055); assay: ATG_LXRb_TRANS: Attagene TRANS-FACTORIAL HepG2 Assay for human Liver X Receptor beta (LXRb) (AID 2282981); conditions: HepG2 Attagene TRANS GAL4-LXRb reporter, mRNA
How it was run: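 HepG2 cells transiently transfected with GAL4-UAS reporter units for chimeric NR-Gal4 proteins, dosed for 24 h. Reporter transcripts measured by RT-PCR and capillary electrophoresis; gain-of-signal fitting relative to DMSO.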

[18] = biological target: Bile acid receptor (Homo sapiens) (UniProt Q96RI1); assay: ATG_FXR_TRANS: Attagene TRANS-FACTORIAL HepG2 Assay for Farnesoid X Receptor (FXR) (AID 2282979); conditions: HepG2 Attagene TRANS FXR-GAL4 reporter transcription;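 also: hits raise reporter mRNA above DMSO so AC50 marks FXR activation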
How it was run: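 After 24 h chemical treatment of transfected HepG2 cells, GAL4-UAS reporter transcripts driven by an exogenous FXR-GAL4 fusion were measured by RT-PCR and capillary electrophoresis. Increases over DMSO were fitted.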

Measured: outcome

Chain of Steroid hormone receptor ERR1 (Homo sapiens) (P11474 whole entry, looked up, the tested form may be a part): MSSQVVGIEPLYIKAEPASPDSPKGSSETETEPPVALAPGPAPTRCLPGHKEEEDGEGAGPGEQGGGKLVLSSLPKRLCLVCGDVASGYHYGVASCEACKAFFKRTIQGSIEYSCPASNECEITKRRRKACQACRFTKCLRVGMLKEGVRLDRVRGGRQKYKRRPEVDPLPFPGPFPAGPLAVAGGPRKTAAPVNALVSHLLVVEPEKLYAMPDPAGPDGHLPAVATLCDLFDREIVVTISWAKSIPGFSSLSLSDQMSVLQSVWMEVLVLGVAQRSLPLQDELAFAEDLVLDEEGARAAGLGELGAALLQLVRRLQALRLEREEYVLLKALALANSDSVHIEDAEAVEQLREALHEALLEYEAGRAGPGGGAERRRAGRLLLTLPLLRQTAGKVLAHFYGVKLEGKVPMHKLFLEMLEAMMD
Chain of Nuclear respiratory factor 1 (Homo sapiens) (Q16656 whole entry, looked up): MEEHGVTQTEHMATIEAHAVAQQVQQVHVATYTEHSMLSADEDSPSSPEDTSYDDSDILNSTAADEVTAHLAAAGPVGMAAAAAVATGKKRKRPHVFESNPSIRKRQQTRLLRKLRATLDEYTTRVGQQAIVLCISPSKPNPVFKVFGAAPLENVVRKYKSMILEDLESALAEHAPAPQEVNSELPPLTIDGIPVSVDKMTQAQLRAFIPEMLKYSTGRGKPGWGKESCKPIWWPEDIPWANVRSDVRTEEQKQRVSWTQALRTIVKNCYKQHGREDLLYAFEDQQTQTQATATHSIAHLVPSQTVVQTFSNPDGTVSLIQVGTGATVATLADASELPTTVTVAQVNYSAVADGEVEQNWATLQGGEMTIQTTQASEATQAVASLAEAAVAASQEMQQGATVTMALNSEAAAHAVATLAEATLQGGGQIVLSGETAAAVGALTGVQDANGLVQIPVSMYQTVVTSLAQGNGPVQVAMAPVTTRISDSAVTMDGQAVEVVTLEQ
Chain of Oxysterols receptor LXR-alpha (Homo sapiens) (Q13133 whole entry, looked up, the tested form may be a part): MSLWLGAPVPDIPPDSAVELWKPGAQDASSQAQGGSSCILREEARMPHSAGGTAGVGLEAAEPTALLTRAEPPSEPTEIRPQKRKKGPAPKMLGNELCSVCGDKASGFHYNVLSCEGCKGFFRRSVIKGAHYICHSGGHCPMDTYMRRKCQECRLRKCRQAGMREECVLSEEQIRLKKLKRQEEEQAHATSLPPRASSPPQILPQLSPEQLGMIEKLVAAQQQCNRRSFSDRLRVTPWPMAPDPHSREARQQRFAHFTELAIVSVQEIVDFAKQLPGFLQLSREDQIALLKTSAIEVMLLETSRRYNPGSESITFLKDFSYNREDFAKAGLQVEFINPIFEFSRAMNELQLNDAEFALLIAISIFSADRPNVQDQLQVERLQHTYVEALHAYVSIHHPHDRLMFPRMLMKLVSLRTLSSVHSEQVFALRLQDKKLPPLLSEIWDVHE
Chain of X-box-binding protein 1 (Homo sapiens) (P17861 whole entry, looked up): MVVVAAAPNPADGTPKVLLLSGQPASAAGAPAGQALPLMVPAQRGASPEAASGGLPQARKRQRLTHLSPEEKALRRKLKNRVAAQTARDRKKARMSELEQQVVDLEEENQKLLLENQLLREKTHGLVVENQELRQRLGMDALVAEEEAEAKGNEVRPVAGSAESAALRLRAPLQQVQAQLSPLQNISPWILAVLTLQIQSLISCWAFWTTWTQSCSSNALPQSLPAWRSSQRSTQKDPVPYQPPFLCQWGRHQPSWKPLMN
Chain of Oxysterols receptor LXR-beta (Homo sapiens) (P55055 whole entry, looked up, the tested form may be a part): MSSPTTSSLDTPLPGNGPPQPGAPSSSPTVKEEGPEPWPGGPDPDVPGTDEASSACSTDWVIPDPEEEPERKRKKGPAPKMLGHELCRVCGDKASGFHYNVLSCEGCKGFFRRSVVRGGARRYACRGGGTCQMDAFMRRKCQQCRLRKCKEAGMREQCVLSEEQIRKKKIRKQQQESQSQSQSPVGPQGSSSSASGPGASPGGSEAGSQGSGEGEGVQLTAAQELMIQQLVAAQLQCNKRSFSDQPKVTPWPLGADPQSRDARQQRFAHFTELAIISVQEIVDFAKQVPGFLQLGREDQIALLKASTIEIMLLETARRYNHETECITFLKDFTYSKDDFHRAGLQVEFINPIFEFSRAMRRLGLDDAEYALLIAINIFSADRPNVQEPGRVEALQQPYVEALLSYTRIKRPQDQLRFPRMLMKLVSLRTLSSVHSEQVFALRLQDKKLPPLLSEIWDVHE
Chain of Nuclear receptor subfamily 4 group A member 2 (Homo sapiens) (P43354 whole entry, looked up, the tested form may be a part): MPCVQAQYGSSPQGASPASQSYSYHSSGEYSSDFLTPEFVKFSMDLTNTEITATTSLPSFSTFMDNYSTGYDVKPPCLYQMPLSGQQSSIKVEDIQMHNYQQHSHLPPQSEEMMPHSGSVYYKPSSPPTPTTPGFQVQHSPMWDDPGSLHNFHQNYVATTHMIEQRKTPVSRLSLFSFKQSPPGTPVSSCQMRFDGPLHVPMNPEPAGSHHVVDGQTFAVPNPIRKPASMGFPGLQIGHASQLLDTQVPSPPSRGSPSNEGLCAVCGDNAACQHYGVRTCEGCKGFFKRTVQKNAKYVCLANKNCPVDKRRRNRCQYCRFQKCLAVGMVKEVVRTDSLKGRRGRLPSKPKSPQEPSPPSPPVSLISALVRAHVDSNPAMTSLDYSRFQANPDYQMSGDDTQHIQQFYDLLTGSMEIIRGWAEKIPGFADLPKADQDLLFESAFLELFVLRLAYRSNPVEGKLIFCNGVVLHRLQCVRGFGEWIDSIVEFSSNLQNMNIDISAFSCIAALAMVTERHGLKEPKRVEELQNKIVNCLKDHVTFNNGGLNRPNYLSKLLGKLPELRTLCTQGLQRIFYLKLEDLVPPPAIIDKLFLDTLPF
Chain of Glucocorticoid receptor (Homo sapiens) (P04150 whole entry, looked up, the tested form may be a part): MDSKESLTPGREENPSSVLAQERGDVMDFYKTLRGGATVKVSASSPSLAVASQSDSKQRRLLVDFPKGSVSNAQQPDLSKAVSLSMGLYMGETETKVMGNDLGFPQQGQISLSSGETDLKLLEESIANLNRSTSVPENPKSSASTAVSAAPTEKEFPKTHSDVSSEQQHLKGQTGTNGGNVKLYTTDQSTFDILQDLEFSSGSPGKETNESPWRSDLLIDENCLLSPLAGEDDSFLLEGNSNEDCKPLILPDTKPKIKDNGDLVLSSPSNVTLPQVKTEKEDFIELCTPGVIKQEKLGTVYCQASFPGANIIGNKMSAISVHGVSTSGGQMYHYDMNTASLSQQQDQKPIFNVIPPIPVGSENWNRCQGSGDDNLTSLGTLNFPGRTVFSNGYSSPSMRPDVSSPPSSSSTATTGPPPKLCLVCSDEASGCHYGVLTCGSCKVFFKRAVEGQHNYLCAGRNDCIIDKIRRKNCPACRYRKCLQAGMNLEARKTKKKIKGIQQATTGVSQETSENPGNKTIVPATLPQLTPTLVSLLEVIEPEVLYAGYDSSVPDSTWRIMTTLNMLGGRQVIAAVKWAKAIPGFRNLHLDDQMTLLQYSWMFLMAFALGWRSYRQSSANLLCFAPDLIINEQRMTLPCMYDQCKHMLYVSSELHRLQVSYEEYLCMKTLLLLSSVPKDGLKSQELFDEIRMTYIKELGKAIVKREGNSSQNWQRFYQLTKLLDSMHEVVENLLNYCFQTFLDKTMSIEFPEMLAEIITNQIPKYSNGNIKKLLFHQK
Chain of Bile acid receptor (Homo sapiens) (Q96RI1 whole entry, looked up, the tested form may be a part): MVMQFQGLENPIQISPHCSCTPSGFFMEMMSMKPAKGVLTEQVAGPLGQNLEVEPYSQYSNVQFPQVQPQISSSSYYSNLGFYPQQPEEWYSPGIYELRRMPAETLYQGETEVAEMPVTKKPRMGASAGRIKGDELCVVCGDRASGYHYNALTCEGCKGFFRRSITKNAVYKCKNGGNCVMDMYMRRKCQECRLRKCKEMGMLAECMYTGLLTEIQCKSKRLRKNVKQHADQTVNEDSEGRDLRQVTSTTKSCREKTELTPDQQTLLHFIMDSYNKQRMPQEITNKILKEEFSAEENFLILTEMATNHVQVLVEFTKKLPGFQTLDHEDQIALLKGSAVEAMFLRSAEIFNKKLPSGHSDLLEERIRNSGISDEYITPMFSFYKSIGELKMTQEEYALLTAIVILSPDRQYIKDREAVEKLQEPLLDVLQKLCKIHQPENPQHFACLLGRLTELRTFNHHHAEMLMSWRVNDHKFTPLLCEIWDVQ
Chain of Hepatocyte nuclear factor 4-alpha (Homo sapiens) (P41235 whole entry, looked up, the tested form may be a part): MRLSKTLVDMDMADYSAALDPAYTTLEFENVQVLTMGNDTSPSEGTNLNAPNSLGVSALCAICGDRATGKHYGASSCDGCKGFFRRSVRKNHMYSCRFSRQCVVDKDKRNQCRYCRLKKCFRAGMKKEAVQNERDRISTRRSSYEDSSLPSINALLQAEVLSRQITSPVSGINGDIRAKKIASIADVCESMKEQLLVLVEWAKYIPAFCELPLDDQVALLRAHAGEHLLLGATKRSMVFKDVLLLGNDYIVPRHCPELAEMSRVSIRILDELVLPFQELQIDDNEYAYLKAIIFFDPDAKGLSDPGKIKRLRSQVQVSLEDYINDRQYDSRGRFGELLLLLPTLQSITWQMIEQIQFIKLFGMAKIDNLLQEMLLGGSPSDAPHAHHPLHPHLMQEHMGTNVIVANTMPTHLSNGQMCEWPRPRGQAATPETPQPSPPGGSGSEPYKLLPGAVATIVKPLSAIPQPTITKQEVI
Chain of Estrogen-related receptor gamma (Homo sapiens) (P62508 whole entry, looked up, the tested form may be a part): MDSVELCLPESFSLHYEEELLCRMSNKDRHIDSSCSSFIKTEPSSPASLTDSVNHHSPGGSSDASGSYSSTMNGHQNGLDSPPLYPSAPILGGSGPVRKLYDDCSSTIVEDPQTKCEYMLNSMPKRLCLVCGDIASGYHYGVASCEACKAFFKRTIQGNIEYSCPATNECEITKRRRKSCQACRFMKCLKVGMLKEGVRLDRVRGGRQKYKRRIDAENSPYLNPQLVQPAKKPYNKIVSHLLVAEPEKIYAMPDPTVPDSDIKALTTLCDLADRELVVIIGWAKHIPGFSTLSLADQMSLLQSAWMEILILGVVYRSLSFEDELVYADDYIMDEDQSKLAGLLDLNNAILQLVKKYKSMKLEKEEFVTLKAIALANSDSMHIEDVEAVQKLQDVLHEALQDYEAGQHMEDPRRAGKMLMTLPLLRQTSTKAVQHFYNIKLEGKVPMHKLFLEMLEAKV

CCc1ccc(O)cc1
inactive: [1] | [2] | [3] | [4] | [5] | [6] | [7] | [8] | [9] | [10] | [11] | [12] | [13] | [14]

COCCc1ccc(OCC(O)CNC(C)C)cc1 (centres undefined)
inactive: [1] | [2] | [3] | [15] | [4] | [5] | [8] | [11] | [13] | [14]

C=CC(=C)CCCC(C)(C)OC(C)=O
inactive: [1] | [2] | [3] | [15] | [5] | [8] | [16] | [17] | [9] | [10] | [13] | [14]

COc1ccc(CCO)cc1
inactive: [1] | [2] | [3] | [4] | [5] | [6] | [8] | [16] | [17] | [11] | [13] | [14]

CCCCCCCCCCCCCC(=O)OCC(O)CO (centres undefined)
inactive: [1] | [2] | [3] | [15] | [4] | [6] | [8] | [18] | [17] | [9] | [10] | [11] | [13] | [14]

COc1ccc(CCN2CCC(Nc3nc4ccccc4n3Cc3ccc(F)cc3)CC2)cc1
inactive: [1] | [2] | [3] | [15] | [4] | [6] | [7] | [18] | [10] | [11] | [12] | [13] | [14]

Cc1occc(=O)c1OC(=O)C(C)C
inactive: [1] | [2] | [3] | [15] | [4] | [5] | [16] | [9] | [11] | [12] | [14]

O=C(O)CCCCCCCCCCCC(=O)O
inactive: [1] | [2] | [3] | [15] | [4] | [5] | [16] | [13] | [14]

CC(C)CC(C)CC(O)CC(C)C (centres undefined)
inactive: [1] | [2] | [3] | [4] | [5] | [6] | [18] | [16] | [11] | [12] | [13] | [14]

O=P(O)(O)O
inactive: [1] | [2] | [3] | [4] | [5] | [6] | [8] | [9] | [10] | [12] | [13] | [14]
